Shown is part of a subset that was picked to be rich in hits.
U2OS ROS induce – raises reactive oxygen species in U2OS cancer cells; U2OS ROS induction, H2DCF-DA fluorescence; ROS induction (% of piperlongumine), % at 10 µM; 46,000 tested, 2% active; AID 624156; in the data active means ROS induction above about 79%, passing the limit was not always enough;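 further: 0% = DMSO vehicle median and 100% = reference compound median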
Active calls of the source: *.

Screening Cc1ccc(C(=O)CSc2nc3sc(C)c(C)c3c(=O)[nH]2)cc1 returned U2OS ROS induce 22.
`CCn1c(SCC(=O)Nc2c(C)cccc2C)nnc1-c1cnccn1` gave U2OS ROS induce -3.
`COc1ccc(-c2cc(C(F)(F)F)n3ncc(C(=O)NCc4nc5ccccc5[nH]4)c3n2)cc1OC` gave U2OS ROS induce 151*.
C[C@@H]1CN([C@H](C)CO)C(=O)c2cccc(NC(=O)C3CC3)c2O[C@@H]1CN(C)Cc1ccc(C(=O)O)cc1 was read as U2OS ROS induce -9.
COc1ccc(S(=O)(=O)N(C)C[C@@H]2Oc3ncc(C#Cc4cccc(F)c4)cc3C(=O)N([C@H](C)CO)C[C@@H]2C)cc1 was read as U2OS ROS induce -7.
COCCOC(=O)N1C(=O)[C@@]2(c3cc(C#Cc4ccc(OC)cc4)ccc31)[C@H](C(=O)N1CCc3cc(OC)c(OC)cc3C1)[C@H]1C(=O)O[C@H](c3ccccc3)[C@H](c3ccccc3)N1[C@@H]2c1ccccc1OCCO was read as U2OS ROS induce 50.
For CS(=O)(=O)N(CC(=O)Nc1cccc(Cl)c1Cl)c1cccc(F)c1 the results were U2OS ROS induce -10.
For Cc1ncoc1C(=O)NCc1ccc(Cl)cc1 the results were U2OS ROS induce 2.
O=C(COc1ccc(Cl)cc1)Nc1ccc2nc3n(c(=O)c2c1)CCCCC3 was read as U2OS ROS induce 6.
Screening C=CCNC(=O)[C@H]1[C@@H]2C(=O)O[C@@H](c3ccccc3)[C@@H](c3ccccc3)N2[C@@H](c2ccc(O)cc2)[C@]12C(=O)N(C(=O)OCCOC)c1ccc(C#CCC(C(=O)OC)C(=O)OC)cc12 returned U2OS ROS induce 59.
Screening Cc1nc2ccccc2c(=O)n1NCc1ccccc1Br returned U2OS ROS induce 4.
Cc1ccc(S[C@]2(C(=O)NC3CC3)CC(=O)N(C3CCCCC3)[C@@H]2c2ccc(CO)cc2I)cc1 was read as U2OS ROS induce 11.
COc1ccc(NC(=O)Nc2cccc3c2O[C@@H](CN(C)Cc2ccc(Cl)c(Cl)c2)[C@H](C)CN([C@@H](C)CO)C3=O)cc1 was read as U2OS ROS induce 96*.
Cc1c2cnn(-c3ccccc3)c(=O)c2c(C)n1CCCC(=O)NCCc1ccccc1 was read as U2OS ROS induce 47.
Cc1noc(C)c1NC(=O)Nc1cccc2c1O[C@H](CN(C)Cc1ccncc1)[C@H](C)CN([C@H](C)CO)C2=O was read as U2OS ROS induce 1.
For N#CC1=C(N)OC2=C(C(=O)CCC2)C12C(=O)N(CC(N)=O)c1ccccc12 (stereo not given) the results were U2OS ROS induce -9.
`COc1ccc(S(=O)(=O)N(C)C[C@H]2Oc3ccc(NC(=O)Nc4ccc(F)cc4)cc3C(=O)N([C@H](C)CO)C[C@@H]2C)cc1` gave U2OS ROS induce 38.
For C[C@@H]1CCCCO[C@H](CN(C)Cc2ccccc2)[C@@H](C)CN([C@H](C)CO)C(=O)c2cc(NC(=O)c3ccncc3)ccc2O1 the results were U2OS ROS induce 11.
C[C@@H]1CN([C@H](C)CO)C(=O)Cc2cc(NS(=O)(=O)c3cn(C)cn3)ccc2O[C@@H]1CN(C)S(=O)(=O)c1cn(C)cn1 was read as U2OS ROS induce -10.
`N#Cc1ccc(-c2ccncc2)nc1SCC(N)=O` gave U2OS ROS induce -12.
For O=S(=O)(NCC1CCN(Cc2cccc(OCCO)c2)CC1)c1ccc(Cl)c(Cl)c1 the results were U2OS ROS induce 123*.
`CCCC(=O)N1CCN(c2nc(Cc3ccccc3)c3c(c2C#N)CC(C)(C)OC3)CC1` gave U2OS ROS induce 54.
Screening C[C@@H]1CN([C@H](C)CO)C(=O)CCCn2cc(nn2)CO[C@@H]1CN(C)S(=O)(=O)c1cccs1 returned U2OS ROS induce 89*.
`C[C@@H]1CN([C@H](C)CO)C(=O)c2cccc(NC(=O)Nc3ccccc3)c2O[C@H]1CN(C)Cc1ccc(Oc2ccccc2)cc1` gave U2OS ROS induce 22.
Screening COc1cccc(N(CC(=O)Nc2ccc(I)cc2C)S(C)(=O)=O)c1 returned U2OS ROS induce 1.
For C[C@H]1CN([C@@H](C)CO)C(=O)c2cc(NC(=O)CCC(F)(F)F)ccc2O[C@@H]1CN(C)Cc1ccc(-c2ccccc2)cc1 the results were U2OS ROS induce 82*.
For COC(=O)C(NC(=O)Cc1c(C)nc2c(-c3ccccc3)c(C)nn2c1C)C(C)C (stereo not given) the results were U2OS ROS induce 10.
